The record followed here is the supplement of paper PMC12340641.

Counter-ions that a name gives are not always drawn. ± gives the standard deviation of the averaged measurements.

For the experiment, the system named is HEK293FT dCK*-IKZF1. Kind of experiment: relative growth recovery (pomalidomide 10 uM = 100%, DMSO = 0%); higher = more growth rescue (IKZF1 fusion degradation). Conditions: compound concentration: 5 uM; AraC concentration: 0.3 uM; overnight pretreatment + 4 days AraC. Put shortly:
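Means of duplicates from different days are given for growth recovery, normalised per plate against a reference degrader and vehicle. The reference degrader set the 100% level and vehicle the 0% level. HEK293FT cells stably expressing a deoxycytidine kinase–IKZF1 fusion (300/well, 384-well) received 5 μM compound 2 h after seeding and, after overnight at 37 °C, 0.3 μM of a nucleoside suicide substrate plus medium for 4 days. Nuclei stained with Hoechst 33342 were then counted by whole-well imaging on day 5.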
Regarding `CCCCCCCC[N+](C)(C)Cc1ccccc1` [benzyldimethyloctylammonium], the relative growth recovery is 5.02%.
In the case of `COC(=O)Nc1nc2cc(SC(C)C)ccc2[nH]1` [methiazole], the relative growth recovery was -10.8%.
As for `CCOC(=O)Nc1ccc2c(c1)N(C(=O)CCN1CCOCC1)c1ccccc1S2` [moracizine], the relative growth recovery is -0.545%.
The result for `C=C1/C(=C/C=C2\CCC[C@]3(C)[C@@H]([C@H](C)/C=C/[C@@H](C)C(C)C)CC[C@@H]23)C[C@@H](O)C[C@@H]1O` [Doxercalciferol (Hectorol)] reads 2.85%; that for `CCOC(=O)C1=C(C)NC(C)=C(C(=O)OC)C1c1cccc(Cl)c1Cl` (stereo not drawn), -1.19%; that for `Cc1ccc(S(=O)(=O)N/N=C/c2cc(Br)ccc2O)cc1`, 2.03 ± 2.8%.
Take `CO[C@H]1/C=C/O[C@@]2(C)Oc3c(C)c(O)c4c(O)c(c5c(c4c3C2=O)=NC2(CCN(CC(C)C)CC2)N=5)NC(=O)C(C)=CC=CC(C)[C@H](O)[C@@H](C)[C@@H](O)[C@@H](C)[C@H](OC(C)=O)[C@@H]1C` (stereo partly drawn) [Rifabutin]: the relative growth recovery was -0.05%.
For `CCOC(=O)c1ccc(N)cc1` the value was -2.68%; for `O=C(Nc1ccc(S(=O)(=O)Nc2ccccc2Cl)c(Cl)c1)c1ccccn1`, -1.18%; for `Cc1ncsc1-c1ccc(CNC(=O)[C@@H]2C[C@@H](O)CN2C(=O)[C@@H](NC(=O)COCCCCOc2ccc(-c3ccc(N4C(=S)N(c5ccc(C#N)c(C(F)(F)F)c5)C(=O)C4(C)C)cc3)cc2)C(C)(C)C)cc1`, 55.3%.
As for `COCCOC(=O)C1=C(C)NC(C)=C(C(=O)OC(C)C)C1c1cccc([N+](=O)[O-])c1` (stereo not drawn), the relative growth recovery turned out to be 6.1%.
On to `C[n+]1c2cc(N)ccc2cc2ccc(N)cc21`, for which the relative growth recovery is -15%.
For `Nc1nc(N)c2nc(-c3ccccc3)c(N)nc2n1` the value was -5.46%; for `CN1CCCC(CC2c3ccccc3Sc3ccccc32)C1` (stereo not drawn) [metixene], 1.64%; for `O=C(/C=C/c1ccc(O)c(O)c1)c1ccc(O)cc1O` [Butein], -8.42%.
Regarding `O=C(CSc1nnc2c(n1)[nH]c1ccccc12)Nc1ccc(Cl)cn1`, the relative growth recovery turned out to be 1.11%.
Take `CCCCCCCCCCCCCCCC[N+](C)(C)CCN(Cc1ccc(OC)cc1)c1ncccn1` [thonzonium bromide]: the relative growth recovery was -10.3%.
For `CCCCCCCCCCCC1=C(O)C(=O)C=C(O)C1=O` [embelin] the value was -3.97%; for `CC(C)(C)CC(C)(C)c1ccc(O)c(Cc2ccc(Cl)cc2Cl)c1`, -7.76%; for `CC(C)/N=c1/cc2n(-c3ccc(Cl)cc3)c3ccccc3nc-2cc1Nc1ccc(Cl)cc1` [Clofazimine], -0.03%.
On to `O=C(NCCO[N+](=O)[O-])c1cccnc1`, for which the relative growth recovery is -1.74%.
For `CN1CCN(c2ncc(-c3cc(Cl)cc(Cl)c3Cl)c(N)n2)CC1` [sipatrigine] the value was 2.4%; for `CN(C)CC/C=C1/c2ccccc2Sc2ccc(Cl)cc21`, -0.74%; for `Cc1ncsc1-c1ccc(CNC(=O)[C@@H]2C[C@@H](O)CN2C(=O)[C@@H](NC(=O)COCCOCCOc2ccc(-c3ccc4ncnc(Nc5ccc(OCc6cccc(F)c6)c(Cl)c5)c4c3)cc2)C(C)(C)C)cc1`, 19.7%.
Turning to `CN(C)c1ccc(/C=C2\C(=O)Nc3ccccc32)cc1`, the relative growth recovery is 2.52%.
As for `Nc1ncn([C@@H]2O[C@H](CO)C(O)C2O)c(=O)n1` (stereo partly drawn) [Azacitidine], the relative growth recovery is -3.45%.
In the case of `O=C(N/N=C/c1ccccc1O)c1ccccc1O`, the relative growth recovery was -2.29%.
Consider `NC(=O)C(c1ccccc1)(c1ccc(F)cc1)c1ccc(F)cc1` [Senicapoc], for which the relative growth recovery was -0.855%.
Turning to `COc1cc(C(=O)NS(=O)(=O)c2ccccc2C)ccc1Cc1cn(C)c2ccc(NC(=O)OC3CCCC3)cc12` [Zafirlukast (Accolate)], the relative growth recovery worked out at 0.805%.
For `CC(O)(C(=O)Nc1ccc(S(=O)(=O)c2ccccc2)cc1)C(F)(F)F` (stereo not drawn) the value was 0.77%.
For `Cc1noc(C)c1-c1ccc(-c2cc(C(N)=O)c(NC(N)=O)s2)c(O[C@H]2CCNC2)c1`, the relative growth recovery was determined as 3.93%.
On to `NC(=O)NC(=O)Cc1ccccc1`, for which the relative growth recovery was -2.01%.
The result for `CCOC(=O)C1=C[C@]2(CC)CCCN3CCc4c(n1c1ccccc41)[C@@H]32` reads 3.4%; that for `COc1cccc2c1C(=O)c1c(O)c3c(c(O)c1C2=O)C[C@@](O)(C(=O)CO)C[C@@H]3O[C@H]1C[C@H](N)[C@@H](O)[C@H](C)O1` [Epirubicin Hydrochloride], -13.7%.
In the case of `Nc1ccc(-c2ccc3ncc4ccc(=O)n(-c5cccc(C(F)(F)F)c5)c4c3c2)cn1` [torin-2], the relative growth recovery is -12.2%.
`COc1cc(N2CCC(N3CCN(C(=O)CNc4cccc5c4C(=O)N(C4CCC(=O)NC4=O)C5=O)CC3)CC2)ccc1Nc1ncc(Cl)c(Nc2ccccc2P(C)(C)=O)n1` (stereo not drawn): the relative growth recovery is -0.385%.
For `C=C1/C(=C\C=C2/CCC[C@]3(C)[C@@H]([C@H](C)/C=C/C=C/C(O)(CC)CC)CC[C@@H]23)C[C@@H](O)C[C@@H]1O` [Seocalcitol] the value was 6.88%; for `C[C@@H]1CC2C3CCC4=CC(=O)C=C[C@]4(C)[C@@]3(F)[C@@H](O)C[C@]2(C)[C@H]1C(=O)CO` (stereo partly drawn), -0.19%.
